Compounds with a hit are over-represented: about 1.7% of the library has one in this group of screens.
HTR5A ag: counter-screen for OPRM1-OPRD1 agonists: human HTR5A agonism; HTR5A agonist assay, luminescence, cell-based; activation, % at 9.3 µM; hit rate 0.61% among 340,000; AID 504692; in the data active = activation mostly above about 9.5%, no sharp cut-off; inactive = mostly below about 7.6%;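 note: 0% = cells with vehicle only and 100% = reference agonist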
MOR-DOR ag: agonists of human mu-delta opioid receptor heterodimerization; P35372+P41143; hit rate 0.3% among 340,000; activation, % at 9.3 µM; cells, OPRM1-OPRD1 heterodimerization, luminescence; AID 504326; in the data active = activation above about 18%;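 note: 0% = vehicle-treated cells and 100% = reference agonist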
Target sequence (P35372 whole entry, looked up): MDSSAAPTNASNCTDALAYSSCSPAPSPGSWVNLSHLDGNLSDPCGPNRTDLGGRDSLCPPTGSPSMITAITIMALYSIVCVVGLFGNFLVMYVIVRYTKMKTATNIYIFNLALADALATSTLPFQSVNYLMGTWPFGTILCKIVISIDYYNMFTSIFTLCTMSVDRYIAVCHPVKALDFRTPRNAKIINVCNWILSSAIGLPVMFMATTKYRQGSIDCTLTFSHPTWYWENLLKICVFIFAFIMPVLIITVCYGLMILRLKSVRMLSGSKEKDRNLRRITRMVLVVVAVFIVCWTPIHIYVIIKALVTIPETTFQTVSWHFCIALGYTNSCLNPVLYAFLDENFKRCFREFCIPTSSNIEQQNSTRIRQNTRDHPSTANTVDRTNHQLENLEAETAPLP
Target sequence (P41143 whole entry, looked up): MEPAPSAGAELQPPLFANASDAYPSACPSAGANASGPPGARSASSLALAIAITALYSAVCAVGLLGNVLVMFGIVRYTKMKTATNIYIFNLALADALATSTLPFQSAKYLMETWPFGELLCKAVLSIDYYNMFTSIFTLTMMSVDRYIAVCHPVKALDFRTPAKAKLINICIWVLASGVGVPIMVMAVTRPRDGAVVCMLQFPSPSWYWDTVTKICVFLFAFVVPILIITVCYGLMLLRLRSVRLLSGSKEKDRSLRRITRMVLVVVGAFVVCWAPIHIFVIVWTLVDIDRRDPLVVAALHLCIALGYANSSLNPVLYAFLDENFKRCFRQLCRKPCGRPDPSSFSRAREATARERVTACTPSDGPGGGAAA
HTR5A inv ag: HTR5A inverse agonism, opioid heterodimer counter-screen; hit rate 0.083% among 340,000; inhibition, % at 9.3 µM; HTR5A cell line, luminescence; in the data active = inhibition mostly above about 23%, no sharp cut-off; inactive = mostly below about 18%;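 note: 0% = cells with DMSO and 100% = no-cell wells with DMSO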
V-ATPase pHluor: yeast V-ATPase proton transport regulation by pHLuorin | S. cerevisiae, pHLuorin cytosolic pH fluorescence | response, % at 10 µM | hit rate 0.37% among 350,000 | AID 504577; in the data active = response mostly above about 7.3%, no sharp cut-off; inactive = mostly below about 5.4%; note: actives read high
MIN6 prolif: induces beta-cell replication in MIN6 cells; MIN6 cells proliferation, ATPlite luminescence, 48 h; cells starved in 0.2% serum; 100% = growth in 10% serum; proliferation, % at 10 µM; hit rate 0.29% among 330,000; AID 2380;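 active = compounds whose signal lies at least 3.5 SD above the mean of all wells on their plate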;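 note: 0% = DMSO-treated cells in low-serum medium and 100% = 10% serum control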
OPRM1-OPRD1 inv: mu-delta opioid heterodimer inverse agonism. inhibition, % at 9.3 µM. hit rate 0.21% among 340,000. cell-based MOR-DOR heterodimer luminescence; in the data active = inhibition above about 22%, passing the limit was not always enough;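 note: 0% = cells with DMSO and 100% = wells without cells with DMSO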
Starred values were filed as active, the others as inactive; . = no result shown.

SMILES | HTR5A ag | MOR-DOR ag | HTR5A inv ag | V-ATPase pHluor | MIN6 prolif | OPRM1-OPRD1 inv
CN(/C=C1/C(=O)CNC1=O)CCO | . | . | . | 0 | 3 | .
CNC(=S)NCCN1CCOCC1 | 13* | -1 | 14 | 3 | 0 | 7
O=C1c2ccccc2C(=O)N1Nc1ccc([N+](=O)[O-])cc1[N+](=O)[O-] | -10 | -3 | 35* | -2 | -3 | 12
COc1ccc(C2CC(c3cccs3)=NN2C(=O)COC(=O)c2cncc(Br)c2)cc1OC (stereo not drawn) | 0 | 0 | -1 | 1 | -1 | 1
O/C(=C\c1nc2ccccc2nc1/C=C(\O)c1ccccc1)c1ccccc1 | -9 | -14 | 4 | 5 | -6 | 71*
CCN(CC)CCNC(=O)c1ccc(NC(=O)c2cccc(S(=O)(=O)Nc3ccc(C)cc3)c2)cc1 | -3 | 0 | 18 | 2 | -3 | 1
CC1(C)CC(=O)C2=C(C1)Nc1ccccc1S2 | -3 | 2 | 16 | 0 | -1 | -8
O=C(CCN1C(=O)C2C3C=CC(C4CC34)C2C1=O)Oc1ccc(Br)cc1 (stereo not drawn) | -2 | 2 | 5 | 13* | 0 | -16
Nc1cc(=O)nc(SCC(=O)N(C2CCCCC2)C2CCCCC2)n1-c1ccccc1 | 13* | 3 | -12 | -4 | 0 | -17
Cc1c(OCC(=O)NCc2ccncc2)ccc2c3c(c(=O)oc12)CCC3 | 12* | -4 | -46 | 6 | -3 | 20
CSC1=NC(C(Cl)(Cl)Cl)N=C(c2ccccc2)N1 (stereo not drawn) | -2 | 0 | -18 | 0 | 1 | 0
CC(C)c1cc(C(=O)NNC(=S)NCc2ccco2)c(O)c(C(C)C)c1 | 10* | 15 | -26 | 2 | 0 | -74
O=C(COC(=O)COc1ccccc1)NCCC1=CCCCC1 | -3 | 0 | 12 | -1 | -4 | -1
Cc1cccn2c(=O)c3cc(S(=O)(=O)c4ccccc4)c(=N)n(Cc4ccco4)c3nc12 | 12* | 2 | -30 | -1 | -7 | -11
CC(NC(=O)CSc1nc2ccccc2n1C)c1ccccc1 (stereo not drawn) | 14* | 1 | -31 | 5 | 1 | -5
CCOCCCNc1nc2c(C)cccn2c(=O)c1/C=C1\SC(=S)N(C(C)CC)C1=O (stereo not drawn) | 0 | 18* | -2 | 6 | -2 | -93
Cc1cccc(C)c1N1C(=O)CC(Sc2ccccc2N)C1=O (stereo not drawn) | . | . | . | -2 | . | .
COC(=O)c1cn(NC(=O)c2cccc(N(C)C)c2)c(=O)c2ccccc12 | 9.2* | 1 | -5 | 13 | 1 | -4
Fc1cccc(Cc2noc(CN3CCCCC3c3ccccn3)n2)c1 (stereo not drawn) | -1 | -2 | 2 | 0 | -2 | 10
Cc1cc(C)n2nc(SCC(=O)c3c(N)n(CC(C)C)c(=O)n(C)c3=O)nc2n1 | 2 | -1 | -5 | 17* | 1 | 3
CC(C)Oc1ccc(S(=O)(=O)N2CCOCC2)cc1NC(=O)C1CCCCC1 | -2 | 1 | -1 | -2 | 1 | -4
COc1cccc(C2C=C(c3ccc(Br)s3)Nc3ncnn32)c1OC (stereo not drawn) | 2 | -3 | 16 | 0 | -2 | 18
COc1ccc(CCNC(=O)CSc2nnc(-c3cccc(C)c3)o2)cc1OC | 7 | -3 | -19 | 0 | 0 | 11
CCn1nc(C)c(CN2CCC(C(=O)Nc3cccc(-c4cccc(F)c4)c3)CC2)c1C | 8.7* | 1 | -33 | -1 | -7 | -3
COC(=O)c1sc2nc3c(cc2c1N)C(=O)CC(C)(C)C3 | -2 | 1 | 4 | -3 | 0 | -4
O=C(Cc1ccc(F)cc1)Nc1nccs1 | 2 | -4 | 12 | -1 | -1 | 21
O=C(NCCNC(=O)c1cc(F)cc(F)c1)c1cc(F)cc(F)c1 | -2 | -4 | 6 | 1 | -3 | 17
Cc1cccnc1NC(=O)CCNC(=O)c1ccc(Cl)cc1 | -1 | -4 | 3 | 6 | 2 | 20
Cc1ccccc1Nc1nc(N)nc(CSc2nnnn2-c2ccccc2)n1 | -1 | -2 | -5 | 13* | -1 | 9
COc1ccc(-n2nnnc2/C=C\Nc2ccc(C)cc2)cc1 | -2 | -1 | 11 | 4 | -4 | 6
